Experimental data reported in PubChem BioAssay.
Calls of active or inactive are those of the source.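 How the source made its calls, unless noted: active means compounds that lower survival of HCT116 colon cancer cells in the luminescence readout, no numeric limit stated; inactive means the rest.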

Tests used:
[1] = stimulators of nuclear beta-catenin in C2C12, primary screen, imaging, WNT3A-conditioned medium, mouse C2C12, NPC library (AID 1117326; in the data active means nuclear beta-catenin stimulation mostly above about 4.2%, no sharp cut-off; inactive means mostly below about 10%; further: reference of the scale not given here); details: stronger effect = higher value
[2] = stimulators of insulin release from INS-1E, primary screen, cell-based, 5 mM glucose, NPC library (AID 1117329;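 active means compound raises insulin release from rat beta cells at 5 mM glucose, no numeric limit stated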; further: reference of the scale not given here); details: rat INS-1E insulin secretion, at 10 µM, stronger effect = higher value
[3] = growth inhibition of GSK3B-pretreated HCT116 cells – cell-based, CellTiter-Glo, 0.2 to 20 µM (AID 1117336;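 active means compounds lowering colon cancer cell viability after pretreatment blocking the GSK3B kinase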); details: HCT116 viability after GSK3B inhibitor, at 20 µM, stronger effect = higher value
[4] = inhibition of endothelial tube formation, primary screen, imaging, VEGF stimulated, CD31 staining, tube area, NPC library (AID 1117340;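 active means compound that reduces growth-factor-driven endothelial tube area in a mixed cell culture, no cutoff stated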); details: VEGF-stimulated ADSC/ECFC co-culture, at 10 µM, stronger effect = higher value
[5] = glucagon-like peptide 1 release enhancers, primary assay, NCI-H716 cell line, NPC library (AID 1117341;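 active means compound raises GLP1 secretion from the human gut endocrine cells, with no numeric limit stated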; further: reference of the scale not given here); details: NCI-H716 cells, at 10 µM, stronger effect = higher value
[6] = HCT116 colon cancer cell growth inhibition, primary screen, CellTiter-Glo luminescence, NPC library (AID 1117342); details: at 20 µM (top of the series)
[7] = CellTiter-Glo luminescent readout of SW480 viability loss, NPC library primary (AID 1117343;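 active means compounds that lower viability of the colon cancer cells in the luminescence readout, with no numeric limit stated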); details: CellTiter-Glo luminescence; at 20 µM (top of the series)
[8] = decreased DLD-1 cellular survival, CellTiter-Glo luminescent readout, NPC compound collection, primary HTS (AID 1117346;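 active means compounds that lower survival of DLD-1 colon cancer cells in the luminescence readout, no cutoff given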); details: DLD-1 viability, CellTiter-Glo luminescence; at 20 µM (top of the series)

Row | SMILES | nuclear beta-catenin stimulation ([1]; at 10 µM) | nuclear beta-catenin stimulation ([1]; stimulation, at 2 µM) | insulin secretion stimulation [2] | viability decrease [3] | tube area decrease [4] | GLP1 secretion stimulation [5] | inhibition of viability [6] | viability decrease (inhibition) [7] | viability decrease (inhibition) [8]
1 | Nc1nc2ccccc2n1Cc1ccc(F)cc1 | 0.8% (inactive) | -2% | 0.8% (inactive) | 56.4% (active) | 15.1% (inactive) | -0.6% (inactive) | 74.9% (active) | 84% (active) | 43% (inactive)
2 | CCCCN(CCCC)C(C(N)=O)c1ccc(OC)cc1 (configuration not stated) | 0% (inactive) | -1.4% | 36.4% (active) | -5.1% (inactive) | 6.6% (inactive) | 2.1% (inactive) | 30.2% (inactive) | 10.2% (inactive) | 2.6% (inactive)
3 | CCCCOC(=O)CCCCCCCCC(=O)OCCCC | 1.4% (inactive) | 1% | 2.4% (inactive) | 10.4% (inactive) | 3.7% (inactive) | 1.9% (inactive) | 13.3% (inactive) | -9.1% (inactive) | 7.6% (inactive)
4 | CN1CCN(CCC(=O)N2c3ccccc3Sc3ccc(C(F)(F)F)cc32)CC1 | 2.3% (inactive) | 2.1% | 16.1% (inactive) | 72.7% (active) | 19.7% (inactive) | 11.5% (inactive) | 60% (active) | 117% (active) | 57.8% (active)
5 | COC(=O)CCC(=O)CN | -1.5% (inactive) | 0.1% | 0.4% (inactive) | 0.2% (inactive) | -14.2% (inactive) | -0.4% (inactive) | 11.6% (inactive) | 24.2% (inactive) | 18.4% (inactive)
6 | NC(=O)C(=O)N/N=C/c1ccc([N+](=O)[O-])o1 | 4.5% (inactive) | 1.5% | -3.3% (inactive) | 17.6% (inactive) | 28.8% (inactive) | -1.5% (inactive) | 0.3% (inactive) | 89.2% (active) | 23.6% (inactive)
7 | NC(=O)CC[C@@H]1NC(=O)[C@H](Cc2ccccc2)NC(=O)[C@H](Cc2ccc(O)cc2)NC(=O)CCSSC[C@@H](C(=O)N2CCC[C@H]2C(=O)N[C@@H](CCCN=C(N)N)C(=O)NCC(N)=O)NC(=O)[C@H](CC(N)=O)NC1=O | -0.6% (inactive) | -1.2% | 0.8% (inactive) | 8.4% (inactive) | 3.9% (inactive) | 2.4% (inactive) | 1% (inactive) | 1.3% (inactive) | -0.2% (inactive)
8 | O=C(CN1CCN(Cc2ccc3c(c2)OCO3)CC1)N1c2ccccc2Sc2ccccc21 | 0.2% (inactive) | 2.2% | 7.5% (inactive) | 63.5% (active) | 7.5% (inactive) | 16.3% (inactive) | 67.4% (active) | 126% (active) | 76.8% (active)
9 | CCCCCCCCOc1ccc(C(=O)c2ccccc2)c(O)c1 | 1% (inactive) | 0.6% | -2.1% (inactive) | -6.85% (inactive) | -7.2% (inactive) | 0.4% (inactive) | -7.5% (inactive) | -0.5% (inactive) | 6.1% (inactive)
10 | CCN1C(=O)c2ccccc2C1Nc1ccc(OCCN2CCCCC2)cc1 (configuration not stated) | 0.7% (inactive) | 0.3% | 18.5% (inactive) | 10.5% (inactive) | 14.2% (inactive) | 7.7% (inactive) | 47.4% (inactive) | 13.4% (inactive) | -3.1% (inactive)
11 | C[N+]1(CC2COC(c3ccccc3)(C3CCCCC3)O2)CCCCC1 (configuration not stated) | -2.3% (inactive) | -1.4% | 5% (inactive) | -13.4% (inactive) | 10.1% (inactive) | -2.3% (inactive) | 28.7% (inactive) | 7.6% (inactive) | 3.2% (inactive)
12 | O=C1CCCc2c(O)cccc21 | 1.1% (inactive) | 2.2% | 0.3% (inactive) | 1% (inactive) | 19.3% (inactive) | 2.2% (inactive) | 11.4% (inactive) | 12.5% (inactive) | -7.2% (inactive)
13 | O=C(CS)Nc1ccccc1 | 0.5% (inactive) | -0.2% | 6.4% (inactive) | -38.2% (inactive) | 4.3% (inactive) | -2.3% (inactive) | -19.3% (inactive) | -2.4% (inactive) | -12.9% (inactive)
14 | C#C[C@]1(O)CC[C@@H]2[C@@H]3CCC4=CCCC[C@@H]4[C@H]3C(=C)C[C@@]21CC | 1% (inactive) | -0.9% | -1.9% (inactive) | 99.1% (active) | 55.3% (active) | -7.2% (inactive) | 99% (active) | 102% (active) | 101% (active)
15 | CCCN(CCC)C(=O)C(CCC(=O)OCCCN1CCN(CCOC(=O)Cc2c(C)n(C(=O)c3ccc(Cl)cc3)c3ccc(OC)cc23)CC1)NC(=O)c1ccccc1 (configuration not stated) | 51% (active) | -0.4% | 0.4% (inactive) | 113% (active) | 25.9% (inactive) | 3.5% (inactive) | 113% (active) | 120% (active) | 93.3% (active)
16 | O=C(O)c1cc(=O)c2c3nc4ccccc4oc-3cc(=O)c2[nH]1 | -0.4% (inactive) | -0.7% | -0.1% (inactive) | 10.4% (inactive) | 16.6% (inactive) | -7.4% (inactive) | -31.1% (inactive) | 17.8% (inactive) | -15.6% (inactive)
17 | O=C(Cn1ccnc1[N+](=O)[O-])NCc1ccccc1 | -0.6% (inactive) | 0.4% | -1.9% (inactive) | -22.5% (inactive) | -8.5% (inactive) | -4.4% (inactive) | 1.8% (inactive) | 7.9% (inactive) | 1% (inactive)
18 | COc1ccc(C(C#N)C(C)C)cc1OC (configuration not stated) | -1.8% (inactive) | 0.3% | 2.2% (inactive) | -24.5% (inactive) | 9.3% (inactive) | -3.4% (inactive) | 13.4% (inactive) | -4.7% (active) | -19.9% (inactive)
19 | Oc1ccc(Cl)cc1Sc1cc(Cl)ccc1O | 4.4% (inactive) | 0% | 4.5% (inactive) | 100% (active) | 101% (active) | 47.3% (active) | 102% (active) | 122% (active) | 103% (active)
20 | CC(C)(C)CC(C)(C)c1ccc(O)c(-n2nc3ccccc3n2)c1 | 1.5% (inactive) | 1.1% | -1% (inactive) | 13.1% (inactive) | 23.9% (inactive) | -1.5% (inactive) | -8.9% (inactive) | 82.6% (active) | 22.1% (inactive)
21 | NC(Cc1ccc([N+](=O)[O-])cc1)C(=O)O (configuration not stated) | -0.2% (inactive) | 0% | -0.8% (inactive) | -7.7% (inactive) | -16.5% (inactive) | -0.7% (inactive) | -2.8% (inactive) | -1.7% (inactive) | -20.4% (inactive)
22 | O=P(O)(O)OCC(O)CO (configuration not stated) | 0.5% (inactive) | 0.5% | -2.1% (inactive) | 4.35% (inactive) | -14.2% (inactive) | 0.6% (inactive) | 9.3% (inactive) | 23.1% (inactive) | 18.2% (inactive)
23 | COc1ccc(OC(=O)N(CC(=O)O)Cc2ccc(OCCc3nc(-c4ccccc4)oc3C)cc2)cc1 | 1% (inactive) | -0.5% | -0.3% (inactive) | 100% (active) | -9% (inactive) | 51.7% (active) | 86.4% (active) | 105% (active) | 91.5% (active)
24 | O=c1[nH]sc2cc(Cl)ccc12 | 15.5% (inactive) | 7.8% | -2.7% (inactive) | 58.1% (active) | 89.7% (active) | 45% (active) | 20.5% (inactive) | 157% (active) | 63.5% (active)
25 | CCCN(CCc1cccs1)[C@H]1CCc2c(O)cccc2C1 | 0.6% (inactive) | -2.2% | 8.95% (inactive) | 48.4% (inactive) | 0.6% (inactive) | 2.4% (inactive) | 65.2% (active) | 30.3% (inactive) | 9.7% (inactive)
26 | COC(=O)c1ccc(NC(C)=O)cc1OC | -0.5% (inactive) | -1.4% | -1.4% (inactive) | 13.4% (inactive) | -3.1% (inactive) | -1.8% (inactive) | 1.7% (inactive) | -18.6% (inactive) | -4.9% (inactive)
27 | CCCCCCCCCCCCCCCCCCO | 0.4% (inactive) | -0.4% | -1.7% (inactive) | -15.2% (inactive) | -3.6% (inactive) | 1.9% (inactive) | -11.1% (inactive) | 0.9% (inactive) | -5.65% (inactive)
28 | CC(C)=CCOc1ccc(/C=C/C(=O)c2ccc(OCC=C(C)C)cc2OCC(=O)O)cc1 | 10.1% (inactive) | -0.2% | 0.6% (inactive) | 99.2% (active) | 108% (active) | -0.1% (inactive) | 99.6% (active) | 102% (active) | 102% (active)
